Screening results: PubChem, National Center for Advancing Translational Sciences (NCATS)
gsp ag: gsp mutant agonism; gsp mutant cells, cAMP HTRF, 30 min; Potency, µM (top dose mostly 76.9 µM), for inactives: top-dose activation (cAMP increase), usual class: activators; 340,000 tested, 0.13% active; active means well fitted activation curve with a large enough effect; inconclusive means small, poorly fitted or top-dose-only effect, or another doubt; inactive means no such curve, though single readings can be large or run the other way; cell line not stated here;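 further: phosphodiesterase inhibitor Ro 20-1724 added with compounds to block cAMP breakdown; potency means the concentration at half of the fitted maximal effect; nearly all actives have a fitted effect of over 60% in size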
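Cells stably selected in G418 were plated at 2000/well, grown 16-24 hr, then given compounds in DMSO with the PDE inhibitor […] (300 uM solution added) for 30 min at 37C; cAMP was read by HTRF.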
RXFP1 antag: RXFP1 (human) relaxin receptor antagonism | Q9HBX9 | HEK293-RXFP1, relaxin-stimulated cAMP HTRF, 30 min; active compounds read low | activity change, negative = inhibition, % at 57.5 µM | 350,000 tested, 0.59% active;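 active means activity change of -60% or lower, but not beyond a set lower limit; inconclusive means change between -60% and -40%, or beyond the set limit; inactive means change above -40%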; further: on the % scale 0 is the no-effect control and ±100 the full control effect
Target sequence (Q9HBX9 whole entry, looked up): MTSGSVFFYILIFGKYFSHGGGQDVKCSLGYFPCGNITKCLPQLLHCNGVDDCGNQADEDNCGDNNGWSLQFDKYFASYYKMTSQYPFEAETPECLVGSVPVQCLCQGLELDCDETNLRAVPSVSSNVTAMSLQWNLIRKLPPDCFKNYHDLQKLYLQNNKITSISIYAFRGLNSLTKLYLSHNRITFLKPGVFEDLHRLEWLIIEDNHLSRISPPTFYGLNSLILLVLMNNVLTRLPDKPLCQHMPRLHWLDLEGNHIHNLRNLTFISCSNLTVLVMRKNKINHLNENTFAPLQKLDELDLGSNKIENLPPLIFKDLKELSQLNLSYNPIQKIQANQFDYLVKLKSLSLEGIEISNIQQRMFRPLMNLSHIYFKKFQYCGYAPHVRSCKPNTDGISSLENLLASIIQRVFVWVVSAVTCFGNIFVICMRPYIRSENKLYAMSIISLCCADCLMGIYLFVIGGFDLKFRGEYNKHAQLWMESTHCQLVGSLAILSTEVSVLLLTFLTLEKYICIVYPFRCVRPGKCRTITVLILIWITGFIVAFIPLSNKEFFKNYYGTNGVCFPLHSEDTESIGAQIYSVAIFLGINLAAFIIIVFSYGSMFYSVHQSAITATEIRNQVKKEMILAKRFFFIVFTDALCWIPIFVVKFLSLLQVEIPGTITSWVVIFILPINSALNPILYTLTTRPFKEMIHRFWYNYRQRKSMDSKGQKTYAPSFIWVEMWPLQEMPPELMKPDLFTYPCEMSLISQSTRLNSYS
gsp antag: antagonists of gsp mutant (McCune-Albright syndrome) | gsp-mutant cells, cAMP HTRF, 30 min | Potency, µM (top dose mostly 76.9 µM), without a hit: at the top dose activity change, negative = inhibition, actives largely listed as inhibitors | 340,000 tested, 0.4% active | AID 624288; calls by dose curve; cell line not stated here;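 further: intracellular cAMP measured with PDE inhibitor Ro 20-1724 present during compound exposure; potency means the concentration at half of the fitted maximal effect; on the % scale 0 is the no-effect control and ±100 the full control effect; nearly all actives have a fitted effect of over 65% in size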
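Measurement of cellular cAMP by homogeneous time-resolved fluorescence following a 30 min compound exposure at 37C. The PDE inhibitor […] was present throughout; the assay buffer was DPBS with 0.05% BSA and 0.005% Tween 20.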
CCT chaperon mod: changes cytosolic chaperonin activity | 360,000 tested, 0.3% active | purified chaperonin ATPase assay, HTRF ADP detection, 30 min | AID 651819 | activity change, % (concentration not given with the values), hits read low; in the data active means activity change below about -30%; further: on the % scale 0 is the no-effect control and ±100 the full control effect
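Nucleotide hydrolysis assay: TRiC at 20–40 nM final (set by batch activity) with 10 uM ATP, 30 min at 37 °C, in presence of 76 uM compound. Detection by competitive ADP HTRF, 30 min ambient.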
RXFP1 ag: activates the human relaxin receptor RXFP1. Q9HBX9. HEK293T-RXFP1 cAMP TR-FRET, 30 min; response scale: percent of porcine relaxin response, buffer zero. Potency, µM (doses to about 57.5 µM), for inactives: at the top dose activation, hits mostly activators. 370,000 tested, 0.3% active. AID 2676; further: potency means the concentration at half of the fitted maximal effect; on the % scale 0 is the no-effect control and ±100 the full control effect; nearly all actives have a fitted effect of over 60% in size
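HEK293T cells stably expressing RXFP1 were pretreated with the PDE4 inhibitor Ro 20174, exposed to compounds for 30 min at 37C, lysed, and cAMP was read by TR-FRET. Data normalized to buffer (basal) and 29 nM porcine relaxin (100%).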
Mm-Cpn inhibitor: M. maripaludis TRiC chaperonin inhibition; purified Mm-Cpn ATPase, ADP Transcreener TR-FRET; Potency, µM (series often up to 76.9 µM), inactives show at the highest dose activity, negative = inhibition, hits mostly inhibitors; 330,000 tested, 0.031% active; further: potency means the concentration at half of the fitted maximal effect; on the % scale 0 is the no-effect control and ±100 the full control effect; nearly all actives have a fitted effect of over 80% in size
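Purified archaeal chaperonin (25 nM final) was preincubated with compound for 10 min at 37°C, then ATP (10 uM final) was added for 30 min at 37°C in Tris pH 7.4/KCl/MgCl2/DTT buffer. ADP was quantified by HTRF Transcreener TR-FRET.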
Starred values were filed as active, the others as inactive; ! = not confirmed by another sample; [ ] = dose if it differs, or a comment. This is a sample that favours compounds with a hit; in the whole collection about 1.2% have one here. Unless noted, the call rests on the fitted dose curve; in most records, active means well fitted curve in the direction sought with a large enough effect; inconclusive means small, poorly fitted or top-dose-only effect, or another doubt; inactive means no such curve, though single readings can be large; an effect the other way counts as inactive or inconclusive.

For Cn1cc(C(=O)c2ccc(Cl)cc2)cc1-c1nc2ccccc2n1C the results were gsp ag inconclusive, RXFP1 antag -9, gsp antag 35µM*, CCT chaperon mod -1, RXFP1 ag 2% and Mm-Cpn inhibitor -6%.
`CCS(=O)(=O)c1nc(S(=O)(=O)c2ccc(Cl)cc2)c(N2CCCC2)s1` gave gsp ag 13µM*, RXFP1 antag -4, gsp antag -15%, CCT chaperon mod -2, RXFP1 ag inconclusive and Mm-Cpn inhibitor -6%.
Screening Cc1cc(OC(C)C(=O)N(Cc2ccco2)Cc2ccccc2F)cc(C)c1Cl (stereo not given) returned RXFP1 antag -72* and RXFP1 ag -6%.
For N#C/C(=C(/O)c1cc2ccccc2o1)c1nc2ccccc2s1 the results were gsp ag -52%, RXFP1 antag 0, gsp antag -21%, CCT chaperon mod 0, RXFP1 ag 0% and Mm-Cpn inhibitor 0%.
`CCOCCCn1c(SCC(=O)NC2CCCCC2)nc2ccccc2c1=O` gave gsp ag -15%, RXFP1 antag 0 and CCT chaperon mod -86*.
For CC1=Nc2cc(C(=O)NC(C)C)ccc2Sc2ccc(C)cc21 the results were RXFP1 antag -2 and RXFP1 ag -4%.
CCc1ccccc1N1CC(c2nc3ccccc3n2CCOc2ccc(Cl)c(C)c2)CC1=O (stereo not given) was read as RXFP1 ag -2%.
`Cc1ccc(C2=CC(C)(c3ccc(C)cc3)Nc3nc(C(F)(F)F)nn32)cc1` (stereo not given) gave gsp ag 6%[15.4 µM], RXFP1 antag -67*, gsp antag 12%, CCT chaperon mod 0, RXFP1 ag 0% and Mm-Cpn inhibitor inconclusive.
CN(CC(=O)N(C)CC(=O)Nc1c(Cl)cccc1Cl)Cc1ccccc1F was read as gsp ag 16%, RXFP1 antag 1, gsp antag 2%, CCT chaperon mod -3 and Mm-Cpn inhibitor 2%.
`CCN(CC)c1ccc(/C=C/c2cc(-c3ccccc3)c3ccccc3n2)cc1` gave gsp ag inconclusive, RXFP1 antag 11, gsp antag -5%, CCT chaperon mod 1, RXFP1 ag inconclusive and Mm-Cpn inhibitor 35µM*.
Screening Clc1ccc(OCCCNCc2ccccc2)c(Br)c1 returned gsp ag -57%, RXFP1 antag -77*, gsp antag 7%, CCT chaperon mod -3, RXFP1 ag -2% and Mm-Cpn inhibitor -3%.
Screening C[C@H](NC(=O)OC(C)(C)C)c1nnc(SCC(=O)Nc2cccc(Cl)c2)o1 returned gsp ag 7%, RXFP1 antag 1, gsp antag -16%, CCT chaperon mod -1, RXFP1 ag 1% and Mm-Cpn inhibitor 0%.
`Cc1nn(C(=O)c2cccc(F)c2)c(C)c1S(=O)(=O)N1CCOCC1` gave RXFP1 ag 1%.
Cc1ccc(-c2ccc3nnc(SCC(=O)NCC4CCCO4)n3n2)cc1 (stereo not given) was read as gsp ag 9%, RXFP1 antag 11, gsp antag 0%, CCT chaperon mod -1, RXFP1 ag 25µM* and Mm-Cpn inhibitor 0%.
For O=C(NC1CCS(=O)(=O)C1)/C(=C/c1ccco1)NC(=O)c1ccccc1 (stereo not given) the results were gsp ag inconclusive, RXFP1 antag -72*, gsp antag 0%, CCT chaperon mod -2, RXFP1 ag -2% and Mm-Cpn inhibitor -1%.
For COc1cccc(C(=O)Nc2c(C)n[nH]c2C)c1 the results were gsp ag -55%, RXFP1 antag -4, gsp antag 7%, CCT chaperon mod -75*, RXFP1 ag 1% and Mm-Cpn inhibitor -1%.
CCOC(=O)CS(=O)(=O)c1nc(-c2ccccc2)cc(C(F)(F)F)n1 was read as gsp ag 12%, RXFP1 antag -78*, gsp antag 6%[15.4 µM], CCT chaperon mod 0, RXFP1 ag 0% and Mm-Cpn inhibitor -4%.
`COc1cc(NC(=O)CCc2c(C)n(C)c3cc(-c4ccccc4C)nn3c2=O)cc(OC)c1OC` gave RXFP1 antag -3 and RXFP1 ag -1%.
Screening CC1(C)Cc2ccccc2-c2nc(NN)[nH]c(=O)c21 returned gsp ag 24%, RXFP1 antag -3, gsp antag -4%, CCT chaperon mod -1, RXFP1 ag -2% and Mm-Cpn inhibitor -1%.
`Cc1ccc(Sc2c(O)c3ccccc3n(C)c2=O)cc1` gave gsp ag 13µM*, RXFP1 antag 3, gsp antag 23%, CCT chaperon mod 0, RXFP1 ag inconclusive and Mm-Cpn inhibitor -19%.
`COc1ccccc1CNC(=O)CCC1N=C2c3ccccc3N=C(SCC(=O)Nc3ccc(F)cc3)N2C1=O` (stereo not given) gave RXFP1 antag -5 and RXFP1 ag 2%.
`Cn1c(=O)c2c([nH]c(=S)n2Cc2ccc(Cl)cc2)n(C)c1=O` gave gsp ag 34%, RXFP1 antag -11, gsp antag 24%, CCT chaperon mod -84*, RXFP1 ag 12% and Mm-Cpn inhibitor -9%.
For Cc1ccc(Cl)cc1N1CCN(c2ncnc3onc(C)c23)CC1 the results were RXFP1 ag -2%.
COc1ccc(-n2nc3c(c2NC(=O)COc2ccccc2F)CS(=O)(=O)C3)cc1 was read as gsp ag inconclusive, RXFP1 antag -10, gsp antag 2%, CCT chaperon mod -32*, RXFP1 ag 2% and Mm-Cpn inhibitor 1%.
For CN=c1scc(-c2cccs2)n1/N=C/c1ccccc1O the results were gsp ag -27%, RXFP1 antag inconclusive, gsp antag 7%, CCT chaperon mod 0, RXFP1 ag -2% and Mm-Cpn inhibitor 1%.
Screening COc1ccc(N(Cc2ccccc2)C(=O)CSc2nnc(Cn3nnc4ccccc43)o2)cc1 returned gsp ag 25%, RXFP1 antag 6, gsp antag 28µM*, CCT chaperon mod -2, RXFP1 ag 0% and Mm-Cpn inhibitor 0%.
Cc1ccc(-c2cn3c(n2)sc2cc(C(=O)NCc4cccs4)ccc23)cc1 was read as RXFP1 antag -20 and RXFP1 ag 7%.
COCCCNC(=O)c1sc2nc(C)c(C(=O)Nc3ccc(C)cc3C)c(-c3ccc(Br)cc3)c2c1N was read as RXFP1 antag 0 and RXFP1 ag -3%.
For O=C(c1ccncc1)c1ccc(N2CCN(C3CC(=O)N(Cc4cccs4)C3=O)CC2)cc1 (stereo not given) the results were gsp ag -6%, RXFP1 antag -8, gsp antag 35µM*, CCT chaperon mod 1, RXFP1 ag 3% and Mm-Cpn inhibitor -10%.
`O=C1N(Cc2cccnc2)C[C@@H]2C[C@@H](c3cccc(OC4CCCC4)c3)N3CCC[C@@]123` gave gsp ag -45%, RXFP1 antag -16, gsp antag -6%, CCT chaperon mod -51*, RXFP1 ag -1% and Mm-Cpn inhibitor 0%.
